From PubChem BioAssay
Only some compounds are listed: those with a hit (about 10% of all), similar ones and a draw of the others.
HP1b binding inh – HTS for Inhibitors of HP1-beta Chromodomain Interactions with Methylated Histone Tails; Chromobox protein homolog 1 (Homo sapiens), P83916; AlphaScreen HP1-beta / biotin-H3K9me3 peptide binding; Potency, µM (series often up to 114 µM), usual class: inhibitors; 0.56% of 390,000 active; AID 540317, 2011; also: nearly all actives have a fitted effect of over 70% in size
Target sequence (P83916 whole entry, looked up): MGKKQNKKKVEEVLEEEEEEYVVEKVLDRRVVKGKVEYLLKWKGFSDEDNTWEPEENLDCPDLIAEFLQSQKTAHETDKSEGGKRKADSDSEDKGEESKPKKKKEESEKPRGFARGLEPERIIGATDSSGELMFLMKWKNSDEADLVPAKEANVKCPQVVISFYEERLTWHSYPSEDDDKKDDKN
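AlphaScreen: HP1-beta (50 nM) preformed 30 min with biotin-H3(1-18)K9me3 peptide (50 nM) in PBS pH 7.4, 0.01% Tween-20. Compound added for 30 min at RT, then streptavidin donor/nickel chelate acceptor beads (10 ug/mL) for 30 min.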
G9a block – qHTS Assay for Inhibitors of Histone Lysine Methyltransferase G9a. Potency, µM (top dose mostly 102 µM), usual class: inhibitors. Histone-lysine N-methyltransferase EHMT2 (Homo sapiens), Q96KQ7. G9a H3K9 monomethylation, AlphaScreen, 2 h. AID 504332, 2011. 8.8% of 350,000 active; also: nearly all actives have a fitted effect of over 75% in size
Target sequence (Q96KQ7 913-1193 limits assumed): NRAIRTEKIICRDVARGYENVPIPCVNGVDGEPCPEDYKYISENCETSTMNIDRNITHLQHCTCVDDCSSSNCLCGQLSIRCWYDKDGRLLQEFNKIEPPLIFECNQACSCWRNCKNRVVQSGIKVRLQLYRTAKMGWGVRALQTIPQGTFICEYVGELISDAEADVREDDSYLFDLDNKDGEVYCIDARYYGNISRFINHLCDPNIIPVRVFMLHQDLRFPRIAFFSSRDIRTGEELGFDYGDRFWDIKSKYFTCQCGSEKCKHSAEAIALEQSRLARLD
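Enzyme 20 nM + cpd, 15 min RT; add b-H3K9 pep 500 nM / SAM 20 uM; 2 h RT; anti-H3K9me1 Ab 0.5 ug/mL + SA donor / anti-rabbit acceptor beads 20 ug/mL each, 10 min; AlphaScreen read.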
BAZ2B block – qHTS Assay for Inhibitors of BAZ2B | Bromodomain adjacent to zinc finger domain protein 2B (Homo sapiens), Q9UIF8 | AlphaScreen BAZ2B-H3K14Ac peptide displacement | Potency, µM (highest dose often 114 µM), actives largely listed as inhibitors | 4.4% of 360,000 active | AID 504333, 2011; also: nearly all actives have a fitted effect of over 60% in size
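Compounds, titrated to a top concentration of 110 uM, were incubated 30 min at room temperature with preformed BAZ2B/acetyl-K14 H3 peptide complex (50 nM each). Proximity signal was measured by AlphaScreen after 20 min with beads.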
JMJD2A Tudor – qHTS Assay for Inhibitors of JMJD2A-Tudor Domain; Lysine-specific demethylase 4A (Homo sapiens), O75164; AlphaScreen JMJD2A-Tudor / H3K4me3 peptide binding; Potency, µM (titrated, usually from 114 µM), hits mostly inhibitors; 4.4% of 390,000 active; also: nearly all actives have a fitted effect of over 50% in size
Six1-Eya2 blk – qHTS Assay for Inhibitors of the Six1/Eya2 Interaction | Homeobox protein SIX1 (Homo sapiens) + Protein phosphatase EYA2 (Homo sapiens), … | AlphaScreen GST-Six1/His-Eya2 binding, biochemical; active compounds read low | activity change, % (no concentration beside the values) | 0.56% of 360,000 active | AID 651725, 2012; in the data active = activity change below about -65%; inconclusive = mostly about -30% to -63%
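AlphaScreen with GST-Six1 and His-Eya2 (5X mix: 250 nM and 500 nM), glutathione donor and nickel acceptor beads; buffer 50 mM Tris pH 8.0, 300 mM NaCl, 1 mM TCEP; 1 h at 37 C in the dark.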
CtBP-E1A blk – qHTS Assay for Inhibitors of the CtBP/E1A Interaction; CtBP / adenovirus E1A interaction (AlphaScreen); AlphaScreen GST-E1A/His-CtBP binding, 1536-well; active compounds read low; activity change, % (test concentration not listed); 0.49% of 340,000 active; in the data active = activity change below about -65%; inconclusive = mostly about -30% to -63%
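Protein mix (5X: 125 nM each GST-E1A, His-CtBP) was incubated with pinned compound 2 h at 37 deg C in dark, in 50 mM Tris pH 8.0 buffer with 300 mM NaCl. Glutathione donor and nickel acceptor beads followed; AlphaScreen signal read after 1 h.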
Large screens that a line does not name were inactive. Unless noted, calls follow the shape of the dose curve; as a rule, active = well fitted inhibition curve with a large enough effect; inconclusive = small, poorly fitted or top-dose-only effect; inactive = no such curve, though single readings can be large or run the other way.

C=CCn1cc(C(C)=O)c(=O)[nH]c1=O	none
Nc1cc2c(cc1O)CCCC2	HP1b binding inh inconclusive, JMJD2A Tudor 2.51µM (no result: G9a block)
CCn1c(NC(=S)Nc2ccccc2)nc2ccccc21	BAZ2B block 5.6µM, JMJD2A Tudor inconclusive
COc1ccc(-c2csc3ncnc(Nc4ccccc4)c23)cc1	none (no result: Six1-Eya2 blk, CtBP-E1A blk)
Cc1[nH]c2ccccc2c1C(=O)COC(=O)C1CC(=O)N(Cc2ccco2)C1 (configuration not stated)	G9a block inconclusive
CN(C)S(=O)(=O)c1ccc2c(c1)c(=O)c(C(=O)N1CCN(c3cccc(Cl)c3)CC1)cn2C	none (no result: BAZ2B block, Six1-Eya2 blk, CtBP-E1A blk)
Cc1ccc(/C=C/C(=O)NCc2cccs2)cc1	JMJD2A Tudor inconclusive
CC(C)Cc1ccc(CC(=O)O)cc1	G9a block 11µM (no result: HP1b binding inh, BAZ2B block, JMJD2A Tudor, Six1-Eya2 blk, CtBP-E1A blk)
O=S(=O)(NCCN1CCOCC1)c1ccc(F)c(Cl)c1	JMJD2A Tudor 14µM
COCCNC(=O)c1cc(S(=O)(=O)N(C)c2ccccc2OC)ccc1C	G9a block 28µM
COc1ccc(CNc2ncnc3ccc(-c4cccc(C#N)c4)cc23)c(OC)c1	none (no result: HP1b binding inh, BAZ2B block, JMJD2A Tudor, Six1-Eya2 blk, CtBP-E1A blk)
O=S(=O)(NCCO)c1ccc2c(c1)Cc1cc(S(=O)(=O)NCCO)ccc1-2	none
CCN(CC)C(=O)c1csc(Nc2cccc3ccccc23)n1	G9a block 40µM, BAZ2B block inconclusive
CCOc1ccc(-c2cc(C(=O)N3CCN(c4cccc(C)c4)C(C)C3)c3ccccc3n2)cc1 (configuration not stated)	G9a block inconclusive (no result: Six1-Eya2 blk, CtBP-E1A blk)
CCOc1ccc(NC(=O)[C@@H](c2ccccc2)N2Cc3ccccc3C2=O)cc1	none (no result: Six1-Eya2 blk, CtBP-E1A blk)
CCCCN1C(=O)/C(=C/C=C2\N(C)c3ccccc3C2(C)C)SC1=S	G9a block inconclusive, BAZ2B block 8.9µM (no result: HP1b binding inh, JMJD2A Tudor, Six1-Eya2 blk, CtBP-E1A blk)
CCCCC(c1nnnn1CC1CCCO1)N1CCN(c2nc3ccccc3s2)CC1 (configuration not stated)	G9a block 28µM, BAZ2B block 50µM
CCn1cnc2c(Nc3ccc(Cc4cccnc4)cc3)nc(C#N)nc21	none (no result: HP1b binding inh, G9a block, BAZ2B block, Six1-Eya2 blk, CtBP-E1A blk)
CC(=O)Nc1ccc(NC(=O)COC(=O)c2ccccn2)cc1	G9a block 45µM, BAZ2B block 50µM
Cc1ccccc1CSc1nc2cccnc2n1Cc1ccc(C(=O)NC2CC2)cc1	G9a block inconclusive (no result: Six1-Eya2 blk, CtBP-E1A blk)
O=C1CCC(C(=O)OCc2c(Cl)cccc2Cl)N1 (configuration not stated)	none
CCN1/C(=C/c2cc[n+](C)cc2)C=Cc2cc(C)ccc21	HP1b binding inh inconclusive, G9a block 2.2µM, BAZ2B block inconclusive, JMJD2A Tudor inconclusive
Cc1cc(C(=O)C(C)OC(=O)c2cnccn2)c(C)n1-c1ccccc1 (configuration not stated)	G9a block 56µM, BAZ2B block 25µM, JMJD2A Tudor inconclusive
O=C(CC1C(=O)NCCN1Cc1cccc(F)c1)NC1CCCCCC1 (configuration not stated)	G9a block inconclusive
CCc1ccc(-n2nc(C)c3c(C(=O)Nc4cccc(C(F)(F)F)c4)cc(C)nc32)cc1	none (no result: Six1-Eya2 blk, CtBP-E1A blk)
CCn1c(SCc2ccccc2)nc2c1c(=O)[nH]c(=O)n2C	G9a block 45µM (no result: CtBP-E1A blk)
CC(C)c1ccc(NS(=O)(=O)c2ccc3[nH]cc(C(=O)NCC4CCCO4)c(=O)c3c2)cc1 (configuration not stated)	G9a block inconclusive (no result: BAZ2B block, Six1-Eya2 blk, CtBP-E1A blk)
OCCN1CCN(CC(O)COCCOc2ccc(Br)cc2)CC1 (configuration not stated)	HP1b binding inh inconclusive, JMJD2A Tudor 18µM
N#Cc1c(NC(=O)c2cccc(S(=O)(=O)Nc3ccc(C(=O)O)cc3)c2)sc2c1CCCC2	G9a block 50µM, BAZ2B block 56µM, Six1-Eya2 blk inconclusive
CC(C)CCNC(=O)C1CCC(Cn2c(=O)c3sccc3n(CC(=O)NC(C)C)c2=O)CC1 (configuration not stated)	none (no result: Six1-Eya2 blk, CtBP-E1A blk)
CCCN1CNc2c(c(=O)[nH]c(=S)n2CCc2ccc(OC)cc2)C1	none (no result: G9a block, BAZ2B block, Six1-Eya2 blk, CtBP-E1A blk)
COc1cccc(N2CCN(C(=O)c3cc4c(=O)n(Cc5cccs5)ccc4nc3C)CC2)c1	JMJD2A Tudor inconclusive (no result: Six1-Eya2 blk, CtBP-E1A blk)
CCN(CC)c1ccc(C(=O)NNC(=O)CCl)cc1	BAZ2B block inconclusive
COc1cccc(NC(=O)CSc2ccc3nnc(-c4cccnc4)n3n2)c1	CtBP-E1A blk inconclusive
COc1ccc(-c2ccc(-c3nc4c(c(=O)[nH]c(=O)n4Cc4ccccc4)n3C)o2)c([N+](=O)[O-])c1	G9a block inconclusive, BAZ2B block inconclusive
COc1cc(/C=C(\C#N)C(=O)c2c[nH]c3ccccc23)cc(OC)c1O	HP1b binding inh inconclusive, G9a block 11.2µM, JMJD2A Tudor 50.1µM (no result: BAZ2B block)
Cc1nc2sc(C(c3ccco3)N3CCc4ccccc4C3)c(O)n2n1 (configuration not stated)	JMJD2A Tudor 56.2µM (no result: G9a block, BAZ2B block)
CC(=O)c1cccc(S(=O)(=O)Nc2cccnc2)c1	G9a block 45µM
Cc1cc(C)nc(SCC(=O)Nc2ccc(S(=O)(=O)Nc3onc(C)c3C)cc2)n1	none
O=c1c2ccccc2oc2ccc(NCCCn3ccnc3)cc12	BAZ2B block 50µM, JMJD2A Tudor inconclusive (no result: G9a block)
CCN1C(=O)/C(=C\N2CCCCCC2)SC1=S	HP1b binding inh inconclusive, G9a block inconclusive, JMJD2A Tudor inconclusive
COc1cc(-c2nnc(SCC(=O)NC(C)C)o2)cc(OC)c1OC	none (no result: Six1-Eya2 blk, CtBP-E1A blk)
COc1ccc(-c2cc3nc(C)c(CCC(=O)Nc4cccc(C(F)(F)F)c4)c(C)n3n2)c(OC)c1	G9a block inconclusive (no result: Six1-Eya2 blk, CtBP-E1A blk)
COc1cc(/C=N\Nc2nc3ccccc3[nH]2)cc(OC)c1OC	BAZ2B block inconclusive (no result: G9a block)
O=C(/C=C/c1ccccn1)c1cc(Cl)cc(Cl)c1O	G9a block 50µM
Cc1ccc(Cl)c2c1=NC(=O)C=2c1[nH]c(=S)[nH]c1O	HP1b binding inh inconclusive, G9a block 7.94µM, BAZ2B block inconclusive
COc1ccc(/C=N/n2c(-c3n[nH]c4c3CCC4)n[nH]c2=S)c(OC)c1OC	HP1b binding inh inconclusive, G9a block 1.26µM, JMJD2A Tudor 4.47µM (no result: CtBP-E1A blk)
O=C(O)c1ccc(N/N=C/C(Br)=C/c2ccccc2)cc1	G9a block 50µM, JMJD2A Tudor inconclusive
